Source: ChEMBL document CHEMBL4513216, “Probing the Open Global Health Chemical Diversity Library for Multistage-Active Starting Points for Next-Generation Antimalarials” (ACS Infect Dis, 2020)
The whole screen tested about 69,000 compounds, of which about 8,600 (12%) showed an effect of 50% or more. Many of the other results were omitted from the sample, so strong results are more common in it than they were.

System: Plasmodium berghei
Assay: Screen against P. berghei liver stage (PbLuc), transformed with Luciferase, at 10uM
Assay type: functional, HepG2
Conditions: tested at 10 uM

Row | Structure (SMILES) | INHIBITION [%]
1 | CN(C)C(=O)Cn1c2c(ccc1=O)CC(NCc1cccnc1)CC2 (centres undefined) | 57.1
2 | O=C1O[C@@H]2CN(C3CCOCC3)C[C@@H]2N1CCCc1ccc(F)cc1 | 33
3 | COc1cc(Cl)ccc1CNC(=O)N(C)C(C)CS(C)(=O)=O (centres undefined) | 61
4 | Cc1ccc(C2CCCN2CC(=O)N(CCC#N)c2ccccc2)cc1 (centres undefined) | 62.8
5 | CC(=O)NCc1ccc(C(=O)N2CCCC2c2cnn(C)c2)s1 (centres undefined) | -25.9
6 | O=C1CCC(c2nc(C3CCNCC3)no2)N1 (centres undefined) | 55.8
7 | COc1ccc(NC(=O)CSc2nc(C)cc(C)n2)cn1 | -5.69
8 | Cc1cc(=O)n(CCNS(=O)(=O)c2ccc(F)c(Cl)c2)cn1 | 29.7
9 | Cc1nn(C)c(N2CCOCC2)c1CNCc1ccoc1C | -29.8
10 | COCCNC(=O)Cn1c(-c2cccc(Cl)c2)nc(C)c(CCO)c1=O | 18.2
11 | Cn1ncc2c(N3CCC(CC(=O)N4CCCC4)CC3)ncnc21 | 11.9
12 | CCC(=O)NCC(c1ccc(SC)cc1)N1CCc2sccc2C1 (centres undefined) | 28.3
13 | CC1c2ncc(COCC3CC3)n2CCN1C (centres undefined) | 21.7
14 | O=C(c1ccc(-n2cnnc2)nc1)N1CCCC(O)(CO)CC1 (centres undefined) | 8.38
15 | CC(C)C(=O)N1CC2(CCN(CC(C)(C)C)CC2)C1 | 1.34
16 | Cc1ccc(C(=O)N2CCc3ncc(Cn4cccn4)n3CC2)o1 | 16.4
17 | CCCOc1ccc(Cl)cc1NC(=O)NCCC(=O)N(C)C | -5.32
18 | Cc1ccc(CN2CCCn3cnc(COCC4CC4)c3C2)o1 | -49.1
19 | O=c1c(NCCCO)c(N2CCN(c3ccccc3)CC2)c1=O | 44.9
20 | CNc1ccnc(NCCC(=O)Nc2ccccc2C)n1 | 28.4
21 | COc1c(C)cnc(CN2CCn3c(C)nnc3C2)c1C | -7.53
22 | Cn1nc(C2CCN(C(=O)CCN3CCOCC3)CC2)c2cccnc21 | 32.8
23 | O=C1CCC2(CCN(c3ncc(F)cn3)CC2)N1Cc1ccncc1 | 35.8

Row | Structure (SMILES) | INHIBITION [%]
24 | O=C(c1ccc[nH]1)N1CCc2onc(COc3cccnc3)c2C1 | 21.8
25 | CC(=O)NCCCNCc1c(C)nn(CC(C)C)c1N(C)C | 61.1
26 | Cc1ccc(C(=O)NC2CCN(Cc3noc(CC(C)C)n3)CC2)s1 | 71.8
27 | CSc1ccc(CN(C)C(=O)c2cc3c([nH]c2=O)CCCC3=O)cc1 | 7.99
28 | CC(C)c1noc(CN2CCN(C(=O)c3cc(Cl)ccc3F)CC2)n1 | -17
29 | CCc1nc(CN2CCCN(C(=O)c3ccccc3)CC2)cs1 | -155
30 | CC1=N[C@@]2(CC[C@@H]3CN(C(=O)NCc4ccccc4C)C[C@@H]32)C(=O)N1 | 28.7
31 | Clc1cncc(NCc2cccc(OCCN3CCOCC3)c2)n1 | 58.5
32 | CN(Cc1ccco1)Cc1cncc2c1CCN(c1ncccn1)C2 | 37
33 | CC(C)C(=O)Nc1cccc(CNC(=O)CSCc2ccccn2)c1 | 24.2
34 | Cn1nc(C(=O)NCCc2ccc(OC3CCCC3)cc2)ccc1=O | 35.5
35 | CCC(=O)N1CCCCC1c1nc(O)c2c(n1)CN(C(=O)C1CC1)CC2 (centres undefined) | 34.65
36 | CCN1CCN(c2nc(O)cc(Cc3ccccc3F)n2)CC1 | 10.9
37 | Cc1cc(NC(=O)CN2CCN(c3nccs3)C(C)C2)no1 (centres undefined) | 19.2
38 | COc1ncc(C(=O)N2CCC3(CC2)C(=O)Nc2ccccc23)cn1 | 12
39 | COc1ccccc1CCNC(=O)CC1(Cn2cnnn2)CCCCC1 | 48.2
40 | Cn1cccc1C(=O)NC1CCN(c2ccc(OC(F)(F)F)cc2)CC1 | 64.9
41 | O=C(c1ccc2occc2c1)N1CCC(C(=O)O)(n2cccn2)CC1 | 60
42 | CC(C)N(C)Cc1cn2c(n1)CN(Cc1ccsc1)CC2 | -14.9
43 | Cc1cc(=O)n2nc(Oc3cccc(I)c3)sc2n1 | 35.7
44 | Cc1ccc(C(=O)Nc2cn[nH]c2)cc1 | 31.005
45 | NC(=O)c1cccc(C(=O)N2CCCC(n3ccnc3)C2)c1 (centres undefined) | -31.5
46 | Cc1cc(CN2C[C@H](N3CCOCC3)[C@@H]3OCCC[C@@H]32)oc1C | 26.4

Row | Structure (SMILES) | INHIBITION [%]
47 | O=C(c1ccoc1)N1CCC2(CC1)COC(COCc1ccccn1)C2 (centres undefined) | 23.8
48 | CC(Oc1cccc(Cl)c1)C(=O)Nc1cnn(CC(=O)NC2CC2)c1 (centres undefined) | 10.7
49 | Cc1[nH]nc2ncc(C(=O)N3CCN(CCC(C)C)CC3)cc12 | 23.7
50 | CN(C(=O)NC1CC1)C1CCN(c2ccc(Cl)cc2)CC1 | 13.9
51 | CC(=O)N1CCO[C@H]2[C@H](OCCCn3cccn3)CC[C@@H]21 | 19.4
52 | C1=C(c2c[nH]c3ncccc23)CCN(Cc2nnc(C3CC3)o2)C1 | 71.4
53 | Cc1ccc(C(=O)N2C[C@H](NS(C)(=O)=O)[C@@H](C(C)C)C2)cc1F | 14.3
54 | COc1cccc(N2CCN(CC(O)c3cc(C)ccc3C)CC2)c1 (centres undefined) | 67.9
55 | CSC(C)C(=O)N1CCCN(Cc2nccn2C)CC1 (centres undefined) | -5.25
56 | CCn1ncnc1CN(CCOC)Cc1ccc(C)cc1 | 49.9
57 | CCN1CCN(C(=O)c2ccc(=O)n(C)c2)c2ccccc21 | 44.1
58 | O=C(NC[C@H]1OC[C@@H]2CCN(c3ccccn3)C[C@@H]21)c1ccco1 | -0.804
59 | CN(Cc1ccco1)Cc1ccccc1CNC(=O)c1cnc[nH]1 | 69.3
60 | COCCCC(=O)N1CCC(Nc2cccnn2)CC1 | 31.9
61 | CC(C)(C)c1cc(NC(=O)CN2CCCC2Cn2cccn2)on1 (centres undefined) | 53
62 | CCN(CC)C(CNC(=O)c1ccc(S(=O)(=O)NC)cc1)c1ccco1 (centres undefined) | 6.12
63 | C1CCCN(C2CCCN(Cc3noc(C4CC4)n3)C2)CC1 (centres undefined) | -79.7
64 | Cc1nc[nH]c1-c1nccn1CCN(C)S(C)(=O)=O | 8.86
65 | O=C(c1ccc(F)cc1)N1C[C@@H]2COC[C@]2(COc2cccnc2)C1 | 55.7
66 | Cc1cccc(N2CC[C@H]3[C@H](CO[C@@H]3CN(C)Cc3ccco3)C2)n1 | 65.3
67 | O=C(C1CCCC1)N1CCCC(c2nc(O)cc(-c3ccncc3)n2)C1 (centres undefined) | 18.3
68 | Cn1cccc(NC(=O)NCc2cccc(CO)c2)c1=O | 42.4
69 | Cc1cc(C)nc(C2CCCN2S(=O)(=O)N2CCOCC2)n1 (centres undefined) | 43.4
